# Experimental data: ChEMBL document CHEMBL4513146, “CO-ADD screening of Karazin Kharkiv National University (Ukraine) compounds”
# Potency and affinity values are given separately.
# Tested on: Staphylococcus aureus
# Details: Concentration 32 ug.mL-1;; ASSAY_TEST Inhibition of Bacterial Growth; detection method Absorption (OD600); MEDIA CAMHB; plate type 384well; NBS; CORNING #3640; time 18 hr
row,Compound,Inhibition
1,CSc1ccc(CNC(=O)Cn2nc3c(N4CCOCC4)nccn3c2=O)cc1,19.42%
2,Cc1cccc(C)c1NC(=O)CSc1nc2ccccc2n2c(C)nnc12,11.69%
3,COc1cccc(CN(c2ccc(F)c(F)c2)S(=O)(=O)c2ccc3nnc(C)n3c2)c1,7.3%
4,COc1cc(NC(=O)Cn2nc3ccc(SC(C)(C)C)nn3c2=O)cc(OC)c1OC,10.38%
5,COc1ccc(-c2cc3c4nn(CC(=O)Nc5ccc(C)cc5)c(=O)n4ccn3n2)cc1,-0.62%
6,COc1ccc(NC(=O)Cn2nc3c4cc(-c5ccc(C)cc5)nn4ccn3c2=O)cc1Cl,-6.7%
7,O=C(Cn1nc2c(SC3CCCCC3)nccn2c1=O)Nc1ccc(F)cc1,2.79%
8,Cc1ccc(S(=O)(=O)Nc2ccc3nnc(-c4ccccc4)n3n2)cc1C,8.79%
9,Cc1nnc2c(=O)n(CC(=O)Nc3ccc(F)cc3F)c3ccccc3n12,10.56%
10,COC(=O)c1cccc(NC(=O)Cn2nc3ccc(-c4ccccc4)nn3c2=O)c1,-7.92%
11,Cc1ccc(-c2cc3c4nnc(CCC(=O)NCc5ccc(F)c(Cl)c5)n4ccn3n2)cc1C,9.12%
12,COCCCNC(=O)CSc1nnc2c(=O)n(Cc3ccccc3F)ccn12,-1.95%
13,O=c1n(Cc2cccc(C(F)(F)F)c2)nc2c(S(=O)(=O)N3CCCCC3)cccn12,4.93%
14,CC(C)c1ccc(CNC(=O)CCc2nnc3c(N4CCCCC4)nc4ccccc4n23)cc1,3.73%
15,NC(=O)C1CCN(C(=O)CCc2nnc3c(N4CCCCC4)nc4ccccc4n23)CC1,14.39%
